As usually defined, the AC50 is the concentration giving half of the maximal activity seen.

A short description of assay [1]: IUF_NPC2c_oligodendrocyte_migration_120hr: Leibniz Research Institute for Environmental Medicine (IUF) 120-hour Neural Progenitor Cell Migration Assay for Oligodendrocyte Migration (NPC2c) (AID 2284297).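 Also: O4-positive oligodendrocyte migration distance divided by radial glia migration distance.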 An outline of the steps: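 hNPC spheres (GW 16-19 cortex), PDL/laminin, DMEM/F12 3:1 + 1% N2, 37C. Dosing day 0–5, half feed day 3, DMSO ≤0.1%. Fixed 120 h; O4 ICC + Hoechst, HCI. Readout: mean oligodendrocyte distance from sphere edge / radial glia distance.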

Assay [2] is described as follows: IUF_NPC2a_radial_glia_migration_120hr: Leibniz Research Institute for Environmental Medicine (IUF) 120-hour Neural Progenitor Cell Migration Assay for Radial Glia Migration (NPC2a) (AID 2284298). A digest of the protocol:
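Hoechst-stained nuclei imaged at 120 h; algorithm maps sphere core by densest nuclei, sets migration edge at density threshold, gives radial glia migration distance (um) per well vs DMSO. hNPC spheres (0.3 mm), PDL/laminin, DMEM/F12 3:1 + 1% N2.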

The nature of assay [3]: IUF_NPC2a_radial_glia_migration_72hr: Leibniz Research Institute for Environmental Medicine (IUF) 72-hour Neural Progenitor Cell Migration Assay for Radial Glia Migration (NPC2a) (AID 2284299). A digest of the protocol:
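Single 0.3 mm neurospheres were plated per well in N2 differentiation medium and exposed from the start of differentiation. After 72 hours, brightfield images were taken and radial glia migration from the sphere core edge was measured manually in four directions, averaged per well.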

Assay [4] can be described thus: IUF_NPC2b_neuronal_migration_120hr: Leibniz Research Institute for Environmental Medicine (IUF) 120-hour Neural Progenitor Cell Migration Assay for Neuron Migration (NPC2b) (AID 2284300). An outline of the steps:
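hNPC spheres, PDL/laminin, DMEM:F12 3:1 + 1% N2, 37C/5% CO2; 7 concentrations + solvent control (DMSO ≤0.1%), 5 d exposure, half-feed day 3. Fix 120 h, TUBB3 ICC, HCI: mean neuron migration distance ÷ glia distance.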

Assay [5] is described as follows: IUF_NPC3_neuronal_differentiation_120hr: Leibniz Research Institute for Environmental Medicine (IUF) 120-hour Neuronal Differentiation Assay (NPC3) (AID 2284301). An outline of the steps:
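hNPC spheres, PDL/laminin, DMEM/F12 3:1 + 1% N2, 37C, 5% CO2; 7 concentrations + solvent control, 5 d exposure, half-change day 3. Fix 120 h; TUBB3/Hoechst ICC, CNN neuron calling; % neurons vs nuclei, DMSO-normalized.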

Assay [6] in a line: IUF_NPC4_neurite_length_120hr: Leibniz Research Institute for Environmental Medicine (IUF) 120-hour Neuronal Morphology Assay for Neurite Length (NPC4) (AID 2284302). An outline of the steps: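 hNPC spheres (0.3 mm, fetal brain GW 16-19) on PDL/laminin, DMEM:F12 3:1 + 1% N2, 37C 5% CO2; 7 concs + solvent control, day 0-5, half medium change d3; fix 120 h, TUBB3 ICC, mean neurite length um vs DMSO.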

The nature of assay [7]: IUF_NPC5_oligodendrocyte_differentiation_120hr: Leibniz Research Institute for Environmental Medicine (IUF) 120-hour Oligodendrocyte Differentiation Assay (NPC5) (AID 2284304; active = hit-call score of the fitted dose curve at least 0.9, where 1 is the maximum;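 also: primary human fetal neural progenitor spheres plated to migrate and differentiate; share of O4-positive cells among Hoechst nuclei found by CNN image analysis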). A digest of the protocol: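 hNPC spheres, fetal cortex GW 16-19; PDL/laminin, DMEM:F12 3:1 + 1% N2, 37C/5% CO2; 7 concentrations + solvent control, 5 d exposure, half-change day 3. Readout: %O4+ of Hoechst+ nuclei in migration area, CNN classification; DMSO baseline.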

Assay [8] in a line: IUF_NPC4_neurite_area_120hr: Leibniz Research Institute for Environmental Medicine (IUF) 120-hour Neuronal Morphology Assay for Neurite Area (NPC4) (AID 2284305; active = hit-call score of the fitted dose curve at least 0.9, where 1 is the maximum). An outline of the steps:
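hNPC spheres on PDL/laminin, N2 medium, 37C/5% CO2; dosed day 0, half-medium refresh day 3; fixed 120 h; TUBB3/Hoechst ICC, high-content imaging; neurite area = mean pixels per neuron (nuclei excluded); DMSO baseline, max 0.1%.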

A short description of assay [9]: IUF_NPC2-5_cytotoxicity_72hr: Cytotoxicity Assessment at 72 hours in the Leibniz Research Institute for Environmental Medicine (IUF) Neural Progenitor Cell Migration and Differentiation Assay for Cytotoxicity (NPC2-5) (AID 2284306; active = hit-call score of the fitted dose curve at least 0.9, where 1 is the maximum;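 also: LDH release into supernatant measured by resorufin fluorescence marking membrane damage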). An outline of the steps:
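hNPC spheres (0.3 mm), PDL/laminin, DMEM/F12 3:1 + 1% N2; cpd from d0, 7 concs + SC, DMSO max 0.1%; half-medium refresh d3. Readout: supernatant LDH via resorufin fluorescence (RFU), 72 h; gain-of-signal fit.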

Assay [10] can be described thus: IUF_NPC2-5_cytotoxicity_120hr: Cytotoxicity Assessment at 120 hours in the Leibniz Research Institute for Environmental Medicine (IUF) Neural Progenitor Cell Migration and Differentiation Assay (NPC2-5) (AID 2284307; active = hit-call score of the fitted dose curve at least 0.9, where 1 is the maximum;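 as to AC50: LDH released into supernatant as membrane damage marker via resorufin fluorescence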). An outline of the steps:
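hNPC spheres on PDL/laminin, N2 medium, 37C; 7 concs + solvent control, DMSO ≤0.1%; 5-day exposure, half medium changed day 3. LDH in supernatant at 120 h, resazurin→resorufin fluorescence, gain-of-signal.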

The nature of assay [11]: IUF_NPC2-5_cell_number_120hr: Cell Number Assessment at 120 hours in the Leibniz Research Institute for Environmental Medicine (IUF) Neural Progenitor Cell Migration and Differentiation Assay (NPC2-5) (AID 2284308).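 Also: count of Hoechst-stained nuclei in migration zone around plated human neural progenitor spheres.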 An outline of the steps: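 Hoechst-stained nuclei within the migration area were counted by automated high content imaging after 120 h. Single hNPC spheres differentiated on poly-D-lysine/laminin in DMEM/F12 (3:1) with 1% N2, compound present throughout, DMSO ≤0.1%.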

Assay [12] can be described thus: IUF_NPC2-5_viability_120hr: Viability Assessment at 120 hours in the Leibniz Research Institute for Environmental Medicine (IUF) Neural Progenitor Cell Migration and Differentiation Assay (NPC2-5) (AID 2284312). A digest of the protocol: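 Human fetal neural progenitor spheres (0.3 mm) plated on poly-D-lysine/laminin in N2 differentiation medium, exposed 120 h with half-medium refresh at day 3. Viability by alamar blue resazurin fluorescence; 7 concentrations, DMSO max 0.1%.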

Assay [13] in a line: CCTE_Mundy_HCI_iCellGluta_NOG_NeuriteLength: CCTE's Neurite Outgrowth Assay in iCellGluta cells for Neurite Length, Mundy Lab (AID 2284318; active = hit-call score of the fitted dose curve at least 0.9, where 1 is the maximum). A digest of the protocol: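 Automated high-content imaging of betaIII-tubulin (Alexa Fluor-488) and Hoechst-stained cells gave neurite length, normalized to the DMSO baseline.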
Read-out in assay [14]: CD69, CD69 (gene 969)
Kind of assay: BSK_LPS_CD69: BioMAP Diversity Plus: LPS Assay for CD69 Biomarker Activity (AID 2284303). To be noted: primary human HUVEC with PBMC. An outline of the steps: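 CD69 surface levels were read by ELISA after 24 h chemical treatment of an LPS-stimulated HUVEC plus PBMC co-culture; positive-direction fit against DMSO vehicle.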

Assay [15] is described as follows: VALA_TUBHUV_Agonist_CellCount: Viability Assessment in the VALA Sciences human Umbilical Vein Endothelial Tubule Formation (TUBHUV) Agonism Assay (AID 2284309; active = hit-call score of the fitted dose curve at least 0.9, where 1 is the maximum). A digest of the protocol: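 Viability endpoint by fluorescent imaging of fixed nuclear/CD31-stained HUVEC–HDF co-cultures. Readout is cell count, fitted upward against 0.1% DMSO. Compound exposure was 72 h in 10 ng/ml VEGF, after 3-day co-culture priming.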

Assay [16] in a line: VALA_TUBIPS_Agonist_TubuleLength: VALA Sciences human iPS-derived Endothelial Tubule Formation (TUBIPS) Agonism Assay (AID 2284311; active = hit-call score of the fitted dose curve at least 0.9, where 1 is the maximum). A digest of the protocol:
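Agonist-mode readout is the gain in imaged tubule length versus DMSO baseline. It was measured by fluorescence high-content imaging 72 h after dosing human iPSC-derived endothelial cells.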

Assay [17] in a line: VALA_TUBIPS_Antagonist_TubuleLength: VALA Sciences human iPS-derived Endothelial Tubule Formation (TUBIPS) Antagonist Assay (AID 2284313; active = hit-call score of the fitted dose curve at least 0.9, where 1 is the maximum). An outline of the steps: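 Tubule length was quantified by high-content imaging of CD31- and nuclear-stained cells, with 0.1% DMSO as neutral and 100 uM suramin as inhibition control. Compounds were applied for 3 days, in 10 ng/ml VEGF, to cultures pre-grown 3 days.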

The nature of assay [18]: VALA_MIGHUV2_WoundArea: VALA Sciences human Umbilical Vein Endothelial Cell Migration (MIGHUV) Assay, Area of Scratch Wound after Recovery (AID 2284316; active = hit-call score of the fitted dose curve at least 0.9, where 1 is the maximum). A digest of the protocol: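 Wound-area endpoint read by fluorescence imaging of Hoechst-stained nuclei after a 24 h recovery period following scratch of HUVEC monolayers (9000 cells/well). Chemicals dosed within 30 min post-scratch, triplicate 6-point series, 0.1% DMSO vehicle; Cytochalasin D positive control.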

Assay [19] relates to IYD (gene 389434). Kind of assay: CCTE_GLTED_hIYD: CCTE's human Iodotyrosine Deiodinase (xIYD) Inhibition Assay, Great Lakes Toxicology and Ecology Division (GLTED) Lab (AID 2284317; active = hit-call score of the fitted dose curve at least 0.9, where 1 is the maximum;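 also: cell-free human IYD enzyme made in baculovirus insect cells; iodide freed from monoiodotyrosine measured by cerium arsenite color change at 420 nm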). An outline of the steps:
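Deiodination of MIT by insect-cell-produced human IYD is measured after a 3 h incubation with test chemical. Free iodide passes through a Dowex column and accelerates Sandell-Kolthoff Ce4+ reduction, read at 420 nm; run in triplicate.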

Assay [20] can be described thus: VALA_TUBHUV_Antagonist_CellCount: Viability Assessment in the VALA Sciences human Umbilical Vein Endothelial Tubule Formation (TUBHUV) Antagonism Assay (AID 2284310; active = hit-call score of the fitted dose curve at least 0.9, where 1 is the maximum). A digest of the protocol: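 Read-out is imaged cell count after nuclear and CD31 staining, fitted against 0.1% DMSO vehicle. Compounds were added for 3 days, in 10 ng/ml VEGF assay medium, to HUVEC–HDF co-cultures pre-grown 3 days.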

“And” between values parts separate entries of the source, which are not always exact repeats. Equal values may be shown once. Inconclusive results are not listed. Some compounds were tested as several samples or in several runs, with calls that do not always agree. The source made the active and inactive calls. The calls were made as follows, unless noted: active = hit-call score of the fitted dose curve at least 0.9, where 1 is the maximum; inactive = score below 0.9.

Take `CC(C)N(C(=O)COc1nnc(C(F)(F)F)s1)c1ccc(F)cc1`: the molecule was classed as inactive in assay [1], in assay [2], in assay [3], in assay [4], in [5] and in assay [6]. Further, the molecule was classed as inactive in assay [7], in assay [8], in assay [9], in [11], in [12] and in assay [13]. In assay [10], the AC50 is 0.0343 µM (active).
For the molecule `O=S1OCC2C(CO1)C1(Cl)C(Cl)=C(Cl)C2(Cl)C1(Cl)Cl` (stereo not drawn), the result in assay [1], in assay [3], in assay [4], in [5], in [6] and in [8] was inactive. Also, the result in assay [9], in assay [10], in [11] and in assay [12] was inactive. Moreover, the values for the AC50 in assay [2], in assay [7] and in [13] were 13.1 µM (active), 2.92 µM (active) and 8.78 µM (active), respectively.
In the case of `COP(=O)(OC)OC=C(Cl)Cl`, the AC50 in assay [1] is 38.2 µM (active); in [2], 40 µM (active); in assay [3], 59.7 µM (active); in assay [4] it was 53.3 µM (active); in assay [6], 13.5 µM (active); in assay [8], 13.3 µM (active). The AC50 in [10] was 89 µM (active); in [11] it was 15 µM (active); in assay [12] it was 29.7 µM (active); in assay [13], 12.9 µM (active). Also, in [9], the call was inactive.
As for `O=S(=O)(O)C(F)(F)C(F)(F)C(F)(F)C(F)(F)C(F)(F)C(F)(F)C(F)(F)C(F)(F)F`, the molecule was classed as inactive in assay [1], in assay [3], in assay [4], in assay [5], in assay [6] and in assay [14]. The result in assay [7], in assay [10], in assay [11], in assay [15], in assay [16] and in [12] was inactive. Besides, the result in assay [17], in assay [18], in assay [19] and in assay [13] was inactive. Further, the AC50 in [2] was 79.3 µM (active) and 16 µM (active); in assay [3] it was 68.6 µM (active); in assay [5], 2.09 µM (active); in [6] it was 0.362 µM (active); in [9], 79.3 µM (active); in assay [10] it was 62.4 µM (active). Also, the AC50 in assay [11] is 73 µM (active); in [19] it was 59 µM (active) and 90.4 µM (active).
As to `Oc1cc(Cl)ccc1Oc1ccc(Cl)cc1Cl`, the outcome in assay [15] and in assay [20] was inactive. In addition, in [19], the AC50 was 37.2 µM (active) and 55.2 µM (active) and 24.3 µM (active).
In the case of `O=C(O)C(F)(F)C(F)(F)C(F)(F)C(F)(F)C(F)(F)C(F)(F)C(F)(F)F`, the outcome in assay [1], in assay [2], in [3], in assay [4], in assay [5] and in [6] was inactive. Further, the outcome in assay [14], in assay [7], in [8], in assay [9], in [10] and in [11] was inactive. The outcome in assay [12] and in assay [13] was inactive. Moreover, in assay [14], the AC50 is 220 nM (active) and 30 µM (active).
On to `COP(=S)(OC)Oc1ccc([N+](=O)[O-])cc1`, for which the molecule was called inactive in assay [1], in assay [2], in assay [3], in assay [4], in assay [5] and in assay [6]. Moreover, the result in assay [7], in assay [8], in assay [9], in assay [10], in assay [11] and in assay [12] was inactive. Moreover, in [13], the AC50 is 21.6 µM (active).
Regarding `CCOCN(C(=O)CCl)c1c(C)cccc1CC`, the molecule was called inactive in [19].

The values are drawn from PubChem BioAssay (EPA / NIEHS).
